Screening results (PubChem BioAssay)
PAFAH1B3 FP inh = PAFAH1B3 enzyme inhibitors, primary screen, biochemical, fluorescence polarization, human; Platelet-activating factor acetylhydrolase IB subunit alpha1 (Homo sapiens), Q15102; recombinant PAFAH1B3, FP-rhodamine probe; inhibition, % at 3.39 µM; 340,000 tested, 0.28% active; AID 492972, 2010;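 active means inhibition above the screen-wide average of all tested compounds plus 3 SD, cut at about 25% in these data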
LYPLA2 counter = LYPLA2 inhibitors, primary screen, counter-screen for PME1 inhibitor project, biochemical, fluorescence polarization, FP-Rh probe ABPP; Acyl-protein thioesterase 2 (Homo sapiens), O95372; recombinant LYPLA2; inhibition, % at 5.9 µM; 320,000 tested, 0.38% active;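 active means inhibition above the screen-wide mean plus 3 SD, limit set per campaign, cut at about 26% in these data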
LYPLA1 counter = LYPLA1 inhibitors, primary screen, counter-screen for PME1 inhibitor project, biochemical, fluorescence polarization, FP-Rh probe ABPP; AID 2174, 2009; Acyl-protein thioesterase 1 (Homo sapiens), O75608; recombinant LYPLA1; 320,000 tested, 0.16% active; inhibition, % at 5.9 µM;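 active means inhibition above the mean of all tested compounds plus 3 SD, set per campaign, cut at about 14% in these data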;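 further: inhibitors block serine hydrolase probe labeling of LYPLA1 so polarization falls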
Target sequence (O75608 whole entry, looked up): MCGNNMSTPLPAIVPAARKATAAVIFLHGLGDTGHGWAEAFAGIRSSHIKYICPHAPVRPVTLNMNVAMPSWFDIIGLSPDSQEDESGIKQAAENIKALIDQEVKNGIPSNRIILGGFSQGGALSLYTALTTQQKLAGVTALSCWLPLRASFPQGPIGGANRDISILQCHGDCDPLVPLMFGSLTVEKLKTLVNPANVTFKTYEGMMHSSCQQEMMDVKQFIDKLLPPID
pPAFAH FP inh = pPAFAH enzyme inhibitors, primary screen, biochemical, fluorescence polarization, human | inhibition, % at 3.39 µM | 330,000 tested, 1.5% active | recombinant pPAFAH, FP-rhodamine probe fluorescence polarization;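 active means inhibition above the mean inhibition across the screen plus 3 SD, cut at about 25% in these data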;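 further: inhibitors block binding of the rhodamine activity-based probe so polarization drops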
Target sequence (Q13093 whole entry, looked up): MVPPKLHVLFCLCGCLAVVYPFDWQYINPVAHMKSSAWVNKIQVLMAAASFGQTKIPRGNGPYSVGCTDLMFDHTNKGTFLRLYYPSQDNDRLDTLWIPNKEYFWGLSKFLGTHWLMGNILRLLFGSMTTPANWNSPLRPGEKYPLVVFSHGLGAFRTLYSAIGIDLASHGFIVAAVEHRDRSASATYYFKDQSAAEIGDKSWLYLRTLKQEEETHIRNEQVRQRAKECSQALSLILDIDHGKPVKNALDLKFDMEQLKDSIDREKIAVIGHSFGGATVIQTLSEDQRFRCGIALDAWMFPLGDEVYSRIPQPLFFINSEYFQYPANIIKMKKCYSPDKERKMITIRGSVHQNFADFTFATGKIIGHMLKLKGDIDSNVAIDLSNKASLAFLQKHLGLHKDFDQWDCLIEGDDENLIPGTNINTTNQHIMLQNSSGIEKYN
PAFAH2 inh = PAFAH2 enzyme inhibitors, primary screen, biochemical, fluorescence polarization, human; inhibition, % at 3.39 µM; Platelet-activating factor acetylhydrolase 2, cytoplasmic (Homo sapiens), Q99487; 340,000 tested, 0.99% active; recombinant PAFAH2, FP-rhodamine activity probe;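 active means inhibition above the mean over all tested compounds plus 3 SD, cut at about 30% in these data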;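 further: inhibitors block probe labeling of enzyme so polarization drops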
PAFAH1B2 FP inh = PAFAH1B2 enzyme inhibitors, primary screen, biochemical, fluorescence polarization, human | Platelet-activating factor acetylhydrolase IB subunit alpha2 (Homo sapiens), P68402 | recombinant PAFAH1B2, FP-rhodamine activity probe | inhibition, % at 3.39 µM | 340,000 tested, 1.2% active;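 active means inhibition above the mean of all tested compounds plus 3 SD, cut at about 24% in these data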
PAFAH2 confirm = PAFAH2 enzyme inhibitors, confirmation, biochemical, fluorescence polarization, human | recombinant PAFAH2, FP-rhodamine activity probe | inhibition, % at 3.39 µM | 2,300 tested, 65% active | AID 493030, 2011 | shares compounds with PAFAH2 inh;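 active means mean inhibition over three repeats above a set limit taken from the earlier primary screen, cut at about 30% in these data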;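 further: inhibitor blocks binding of rhodamine activity probe so polarization falls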
Numbers stand for hits. Hits are enriched below; roughly 2.9% of the tested compounds scored in any of these assays.

For O=C(COC(=O)c1ccco1)Nc1ccc2c(c1)OCCO2 the results were PAFAH1B3 FP inh inactive, LYPLA2 counter inactive, LYPLA1 counter inactive, pPAFAH FP inh inactive, PAFAH2 inh 51, PAFAH1B2 FP inh inactive and PAFAH2 confirm 37.
Screening COc1cccc(NC(=O)COC(=O)C2CCCCC2)c1 returned PAFAH1B3 FP inh inactive, pPAFAH FP inh inactive, PAFAH2 inh 82, PAFAH1B2 FP inh inactive and PAFAH2 confirm 63.
For Cc1cc(OC(C)C(=O)NC(Cc2c[nH]c3ccc(O)cc23)C(=O)O)c2c(C)cc(=O)oc2c1 (stereo unspecified) the results were PAFAH1B3 FP inh inactive, LYPLA2 counter inactive, LYPLA1 counter inactive, pPAFAH FP inh inactive, PAFAH2 inh inactive and PAFAH1B2 FP inh inactive.
`O=C(COC(=O)/C=C/c1cccc(Cl)c1)NC1CC1` gave PAFAH1B3 FP inh inactive, LYPLA2 counter inactive, LYPLA1 counter inactive, pPAFAH FP inh inactive, PAFAH2 inh 31, PAFAH1B2 FP inh inactive and PAFAH2 confirm inactive.
For COc1cccc(/C=N/NC(=O)c2ccc3nc[nH]c3c2)c1O the results were PAFAH1B3 FP inh inactive, LYPLA2 counter inactive, LYPLA1 counter inactive, pPAFAH FP inh inactive, PAFAH2 inh inactive and PAFAH1B2 FP inh inactive.
O=C(COC(=O)/C=C/c1ccccc1)NCCc1ccc(F)cc1 was read as PAFAH1B3 FP inh inactive, pPAFAH FP inh inactive, PAFAH2 inh 61, PAFAH1B2 FP inh inactive and PAFAH2 confirm 42.
For Cc1ccc(CNC(=O)c2ccc3c(=O)n(CC4CCCO4)c(=S)[nH]c3c2)cc1 (stereo unspecified) the results were PAFAH1B3 FP inh inactive, LYPLA2 counter inactive, LYPLA1 counter inactive, pPAFAH FP inh inactive, PAFAH2 inh inactive and PAFAH1B2 FP inh inactive.
`CS(=O)(=O)c1cccc(C(=O)OCC(=O)NCc2cccs2)c1` gave PAFAH1B3 FP inh inactive, LYPLA2 counter inactive, LYPLA1 counter inactive, pPAFAH FP inh inactive, PAFAH2 inh inactive and PAFAH1B2 FP inh inactive.
Screening COc1cc(/C=C/C(=O)OCC(=O)Nc2ccc([N+](=O)[O-])cc2)ccc1O returned PAFAH1B3 FP inh inactive, LYPLA2 counter inactive, LYPLA1 counter inactive, pPAFAH FP inh inactive, PAFAH2 inh 78, PAFAH1B2 FP inh inactive and PAFAH2 confirm 81.
For COc1ccc(C(=O)OCC(=O)Nc2ccc3c(c2)OCO3)cc1S(=O)(=O)N1CCOCC1 the results were PAFAH1B3 FP inh inactive, PAFAH2 inh 82, PAFAH1B2 FP inh inactive and PAFAH2 confirm 82.
`CCN(CC)S(=O)(=O)c1ccc2c(c1)nc(CCC(=O)OCC(=O)Nc1cc(OC)cc(OC)c1)n2C` gave PAFAH1B3 FP inh inactive, LYPLA2 counter inactive, LYPLA1 counter inactive, pPAFAH FP inh inactive, PAFAH2 inh 52, PAFAH1B2 FP inh inactive and PAFAH2 confirm 36.
Cc1cccc(NC(=O)C(=O)C2C(=O)Nc3ccccc32)c1 (stereo unspecified) was read as PAFAH1B3 FP inh inactive, LYPLA2 counter inactive, LYPLA1 counter inactive, pPAFAH FP inh inactive, PAFAH2 inh 36, PAFAH1B2 FP inh inactive and PAFAH2 confirm inactive.
For CCN(CC)S(=O)(=O)c1cccc(C(=O)OCC(=O)C23CC4CC(CC(C4)C2)C3)c1 the results were PAFAH1B3 FP inh inactive, LYPLA2 counter inactive, LYPLA1 counter inactive, pPAFAH FP inh inactive, PAFAH2 inh 40, PAFAH1B2 FP inh inactive and PAFAH2 confirm inactive.
Cc1ccc2cc(-c3noc(C4CCCCC4)n3)c(=O)[nH]c2c1 was read as PAFAH1B3 FP inh inactive, LYPLA2 counter inactive, LYPLA1 counter inactive, pPAFAH FP inh inactive, PAFAH2 inh 47, PAFAH1B2 FP inh inactive and PAFAH2 confirm 51.
O=C(COc1ccc(Cl)cc1)NCc1nnc(SCC(=O)NC2CCCCC2)o1 was read as PAFAH1B3 FP inh inactive, LYPLA2 counter inactive, LYPLA1 counter inactive, pPAFAH FP inh inactive, PAFAH2 inh inactive and PAFAH1B2 FP inh inactive.
Screening C=CCn1c(N)c(C(=O)NCc2ccco2)sc1=S returned PAFAH1B3 FP inh inactive, LYPLA2 counter inactive, LYPLA1 counter inactive, pPAFAH FP inh inactive, PAFAH2 inh inactive and PAFAH1B2 FP inh inactive.
CC(=O)OCC1=C(C(=O)O)N2C(=O)C(NC(=O)COc3ccc(F)cc3)C2SC1 (stereo unspecified) was read as PAFAH1B3 FP inh inactive, PAFAH2 inh inactive and PAFAH1B2 FP inh inactive.
For N#Cc1ccccc1NC(=O)COC(=O)c1cccs1 the results were PAFAH1B3 FP inh inactive, pPAFAH FP inh inactive, PAFAH2 inh 84, PAFAH1B2 FP inh inactive and PAFAH2 confirm 63.
For O=C(COC(=O)c1ccco1)Nc1cccc(S(=O)(=O)N2CCCCC2)c1 the results were PAFAH1B3 FP inh inactive, pPAFAH FP inh inactive, PAFAH2 inh 49, PAFAH1B2 FP inh inactive and PAFAH2 confirm 41.
CC(=O)c1ccc(NS(=O)(=O)c2ccc3c(c2)N(C(C)=O)CCO3)cc1 was read as PAFAH1B3 FP inh inactive, LYPLA2 counter inactive, LYPLA1 counter inactive, pPAFAH FP inh inactive, PAFAH2 inh inactive and PAFAH1B2 FP inh inactive.
For CN(C)S(=O)(=O)c1cc(NC(=O)COC(=O)/C=C/c2ccco2)ccc1Cl the results were PAFAH1B3 FP inh inactive, LYPLA2 counter inactive, LYPLA1 counter inactive, pPAFAH FP inh inactive, PAFAH2 inh 58, PAFAH1B2 FP inh inactive and PAFAH2 confirm 70.
O=C(NC12CC3CC(CC(C3)C1)C2)c1cncc(O)c1 was read as PAFAH1B3 FP inh inactive, LYPLA2 counter inactive, LYPLA1 counter inactive, pPAFAH FP inh inactive, PAFAH2 inh 38, PAFAH1B2 FP inh inactive and PAFAH2 confirm inactive.
For COc1ccc(-c2csc(-n3cccn3)n2)cc1 the results were PAFAH1B3 FP inh inactive, LYPLA2 counter inactive, LYPLA1 counter inactive, pPAFAH FP inh inactive, PAFAH2 inh inactive and PAFAH1B2 FP inh inactive.
For Cn1cccc1C(=O)OCC(=O)Nc1ccc2c(c1)OCCO2 the results were PAFAH1B3 FP inh inactive, pPAFAH FP inh inactive, PAFAH2 inh 49, PAFAH1B2 FP inh inactive and PAFAH2 confirm 33.
Screening CCC(=O)Nc1nonc1-c1nc2ccccc2n1N(C(=O)CC)C(=O)CC returned PAFAH1B3 FP inh inactive, LYPLA2 counter inactive, LYPLA1 counter inactive, pPAFAH FP inh inactive, PAFAH2 inh inactive and PAFAH1B2 FP inh inactive.
